Source: PubChem (National Center for Advancing Translational Sciences (NCATS))
In the library only some 6.5% were active in any assay of this set; here they are far more common.
FMDV inh: blocks foot and mouth disease virus. Potency, µM (doses to about 57.9 µM), inactives show at the highest dose activity change, negative = inhibition, most hits filed as inhibitors. FMDV antiviral cell-based qHTS. actives 1.2% (n = 410,000). AID 1159524; calls by dose curve; tested in HEK293T cells; further: read-out not given here; potency means the concentration at half of the fitted maximal effect; nearly all actives have a fitted effect of over 45% in size
LASV entry inh: inhibitors of Lassa virus binding or cell entry; Potency, µM (top dose mostly 37.9 µM), inactives show at the highest dose activity change, negative = inhibition, actives largely listed as inhibitors; actives 1.2% (n = 300,000); Lassa virus pseudotype entry inhibition, cell reporter; calls by dose curve; tested in HEK293 cells; further: potency means the concentration at half of the fitted maximal effect; nearly all actives have a fitted effect of over 50% in size
Vaccinia Venus: inhibitors of vaccinia virus (Venus reporter) | actives 0.46% (n = 330,000) | Vaccinia virus Venus reporter expression, fluorescence | AID 720580 | Potency, µM (top dose mostly 36.5 µM), for the others: at the highest dose activity change, negative = inhibition, usual class: inhibitors; calls by dose curve; tested in A549 cells; further: potency means the concentration at half of the fitted maximal effect; nearly all actives have a fitted effect of over 30% in size
HCMV inh: human cytomegalovirus inhibition; HFF cells, HCMV-luciferase reporter, 72 h; stronger effect = lower value; activity change, negative = inhibition, % at 57.5 µM; actives 4.5% (n = 410,000); AID 1259415; in the data active means activity change below about -60%; inconclusive means no clear call, values can overlap the other calls; inactive means above about -39%
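Two-dose cell screen: HFF monolayers treated with compounds and infected with luciferase-expressing HCMV at 1 PFU/cell, 72 h at 37C, then lysed for luciferase measurement.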
VACV mCherry inh: vaccinia inhibition (mCherry reporter); Potency, µM (titrated, usually from 36.5 µM), without a hit: at the top dose activity change, negative = inhibition, actives largely listed as inhibitors; Vaccinia virus mCherry reporter infection, fluorescence; actives 0.63% (n = 310,000); calls by dose curve; tested in A549 cells; further: potency means the concentration at half of the fitted maximal effect; nearly all actives have a fitted effect of over 35% in size
Marburg entry inh: Marburg virus entry inhibition. Marburg virus pseudotyped entry inhibition, cell reporter. Potency, µM (top dose mostly 37.8 µM), for the others: top-dose activity change, negative = inhibition, actives largely listed as inhibitors. actives 1.8% (n = 300,000); calls by dose curve; tested in HEK293 cells; further: potency means the concentration at half of the fitted maximal effect
Starred values were filed as active, the others as inactive; [ ] = dose if it differs, or a comment. On the % scale 0 is the no-effect control and ±100 the full control effect.

How did CCN(CC)S(=O)(=O)c1ccc(C(C)NC(=O)Cc2c[nH]c3ccccc23)cc1 (stereo not given) do in these assays?
FMDV inh: -22.0%; LASV entry inh: 2.59µM*; Vaccinia Venus: -9.5%; HCMV inh: 14.4; VACV mCherry inh: -1.3%; Marburg entry inh: -19.3%

How did OC(COCCOc1ccc(Br)cc1)CN1CCN(Cc2ccccc2)CC1 (stereo not given) do in these assays?
FMDV inh: inconclusive; LASV entry inh: inconclusive; Vaccinia Venus: -26.6%; HCMV inh: -100.6*; VACV mCherry inh: inconclusive; Marburg entry inh: inconclusive

What do the screens show for `CN1CCc2c(sc(NC(=O)CSc3ccc(F)cc3)c2-c2nc3ccccc3s2)C1`?
FMDV inh: -10.7%; LASV entry inh: 1.1%[46.1 µM]; Vaccinia Venus: -14.5%[7.34 µM]; HCMV inh: -16.4; VACV mCherry inh: -7.6%[7.34 µM]

Results for CCCCC(CC)COC(=O)c1ccc(N(C)C)cc1 (stereo not given) ?
FMDV inh: 0.0%; Vaccinia Venus: -17.3%; HCMV inh: -18.4; VACV mCherry inh: -7.0%

Results for C=CCC[C@@H](Cc1ccc(F)cc1)C(=O)OC[C@@H](Cc1c[nH]c2ccccc12)NC(=O)[C@@H](CC=C)CC(=O)N(CCO)Cc1ccccc1 ?
FMDV inh: -15.9%; Vaccinia Venus: inconclusive; HCMV inh: -16.8; VACV mCherry inh: -23.0%

How did C/C(=N\NC(=O)c1cc(-c2cccs2)nc2ccccc12)c1ccccn1 do in these assays?
FMDV inh: inconclusive; LASV entry inh: 6.51µM*; HCMV inh: -100.6*; Marburg entry inh: 4.61µM*

What do the screens show for `O=C(CSc1ncc(-c2ccccc2)[nH]1)Nc1cccc(Br)c1`?
FMDV inh: 24.9%; LASV entry inh: 13.0%[46.1 µM]; Vaccinia Venus: -13.0%; HCMV inh: -66.2*; VACV mCherry inh: -17.1%; Marburg entry inh: 9.2%[46.1 µM]

Results for CC1CN(C(=O)/C=C/c2ccccc2[N+](=O)[O-])CC(C)O1 (stereo not given) ?
FMDV inh: -2.1%; LASV entry inh: 0.0%; Vaccinia Venus: 2.4%; HCMV inh: inconclusive; VACV mCherry inh: -6.5%; Marburg entry inh: -0.3%[46.1 µM]

What do the screens show for `CCOc1ccc(C2=Nn3c(nnc3-c3ccccc3)SC2)cc1Cl`?
FMDV inh: 11.1%; LASV entry inh: 2.9%; Vaccinia Venus: inconclusive; HCMV inh: -102.0*; VACV mCherry inh: inactive; Marburg entry inh: inconclusive

What do the screens show for `CCc1nnc(NS(=O)(=O)c2ccc(NC(=O)c3ccccc3OC)cc2)s1`?
FMDV inh: 12.6%; HCMV inh: active

Results for Cc1ccc(Cn2c(=N)n(CC(=O)c3ccccc3)c3ccccc32)cc1 ?
FMDV inh: -39.3%; HCMV inh: -83.0*

How did COc1ccc(/C=c2\s/c(=C\C(=O)C(C)(C)C)[nH]c2=O)cc1O do in these assays?
FMDV inh: -3.4%; HCMV inh: -5.4; Marburg entry inh: 0.6%

How did CCOC(=O)CN1C(=O)NC(c2ccc(Br)cc2)C(C(=O)OC)=C1C (stereo not given) do in these assays?
Marburg entry inh: -10.5%[14.2 µM]

How did Nc1nn2c(-c3ccccc3)cc(=O)[nH]c2c1N=Nc1ccc(O)cc1 do in these assays?
FMDV inh: -4.5%; LASV entry inh: inconclusive; Vaccinia Venus: -8.4%; HCMV inh: -30.8; VACV mCherry inh: -19.8%; Marburg entry inh: inconclusive

Results for O=C(CN1C(=O)COc2ccc(S(=O)(=O)N3CCCCCC3)cc21)NCCc1ccccc1 ?
FMDV inh: 6.8%; LASV entry inh: -3.1%[46.1 µM]; Vaccinia Venus: -13.6%; HCMV inh: -9.5; VACV mCherry inh: -11.3%

What do the screens show for `CCOC(=O)C1=C(C(=O)OCC)C2N(Cc3ccc(Br)cc3)c3ccccc3[C@@]23C[C@@H](C(=O)OC)N(S(=O)(=O)c2ccc(F)cc2)C3=N1` (stereo not given in full)?
HCMV inh: 16.4

How did COc1ccccc1NS(=O)(=O)c1cccc(NS(=O)(=O)c2ccc(Cl)c(C(=O)O)c2)c1 do in these assays?
FMDV inh: -11.6%; LASV entry inh: 2.5%; Vaccinia Venus: -6.6%; HCMV inh: 61.8; VACV mCherry inh: -7.9%; Marburg entry inh: inconclusive

Results for OC(CN1CCN(Cc2ccc3c(c2)OCO3)CC1)c1c[nH]c2ccccc12 (stereo not given) ?
FMDV inh: 0.0%; LASV entry inh: inconclusive; Vaccinia Venus: -13.1%; HCMV inh: -87.7*; VACV mCherry inh: -9.9%; Marburg entry inh: -28.0%

How did COc1cc(NCCCC(C)N)c2ncccc2c1 (stereo not given) do in these assays?
FMDV inh: -18.5%; LASV entry inh: inconclusive; Vaccinia Venus: inconclusive; HCMV inh: -106.8*; Marburg entry inh: 3.55µM*

What do the screens show for `COc1cc(OC)cc(-c2cc3nc(C)c(CCC(=O)NC(C)CCc4ccco4)c(C)n3n2)c1` (stereo not given)?
FMDV inh: inconclusive; LASV entry inh: 10.0%; HCMV inh: 14.1; Marburg entry inh: inconclusive

Results for Cc1cc(C)c(NS(=O)(=O)c2ccc(-c3cnc(C4CC4)o3)cc2)c(C)c1 ?
FMDV inh: -8.1%; LASV entry inh: inconclusive; Vaccinia Venus: -29.7%; HCMV inh: -91.9*; VACV mCherry inh: -28.9%

Results for N#Cc1cccc(NC(=O)COC(=O)Cn2nc(-c3ccccc3)oc2=O)c1 ?
FMDV inh: -11.4%; HCMV inh: -65.4*

How did O=C(/C=C/c1cn(CC(O)CN2CCCCCC2)c2ccccc12)c1ccccc1 (stereo not given) do in these assays?
FMDV inh: -3.3%; LASV entry inh: -25.8%[46.1 µM]; Vaccinia Venus: -12.0%; HCMV inh: -38.5; VACV mCherry inh: -8.7%; Marburg entry inh: inconclusive

What do the screens show for `Cc1ccc(-n2c(SCC(N)=O)nc3c(c2=O)C2(CCCC2)Cc2ccccc2-3)cc1`?
FMDV inh: 22.4µM*; LASV entry inh: inconclusive; Vaccinia Venus: -24.2%; HCMV inh: inconclusive; VACV mCherry inh: inactive; Marburg entry inh: inconclusive

What do the screens show for `Cc1ccc(-c2nnc(SCC(=O)N/N=C/c3ccc(C)s3)n2-c2ccc(C)cc2)cc1`?
FMDV inh: -6.2%; LASV entry inh: inconclusive; Vaccinia Venus: -11.8%; HCMV inh: -63.2*; VACV mCherry inh: -19.0%; Marburg entry inh: inconclusive

How did COc1cc2ccccc2cc1C(=O)Nc1cccc(-c2nc3cc(C)c(C)cc3o2)c1 do in these assays?
FMDV inh: -14.7%; LASV entry inh: inconclusive; Vaccinia Venus: 9.5%; HCMV inh: 23.2; VACV mCherry inh: 1.7%

What do the screens show for `O=C(O)CCSc1nnc(-c2ccc(Cl)cc2Cl)o1`?
FMDV inh: -17.5%; LASV entry inh: inconclusive; Vaccinia Venus: -3.8%; HCMV inh: -76.3*; VACV mCherry inh: -4.7%; Marburg entry inh: inconclusive

How did COCCN1CCN(C(=O)c2cnn(-c3nccc(-c4ccco4)n3)c2C2CC2)CC1 do in these assays?
FMDV inh: 5.0%; Vaccinia Venus: 4.4%; VACV mCherry inh: 2.4%

How did CCOC(=O)C1CCN(C(c2cccnc2)c2c(NC(=O)c3ccco3)sc(C)c2C)CC1 (stereo not given) do in these assays?
FMDV inh: 25.1µM*; LASV entry inh: inconclusive; Vaccinia Venus: inconclusive; HCMV inh: -97.3*; VACV mCherry inh: inconclusive; Marburg entry inh: inconclusive

What do the screens show for `COc1ncc2nc(-c3cc(F)cc(F)c3)c(=O)n(CCc3ccccc3)c2n1`?
FMDV inh: -19.2%

Results for Cc1cc(Cl)c(S(=O)(=O)N2CCCCCC2)cc1OCC(=O)NC1CCCCC1 ?
FMDV inh: -3.6%; LASV entry inh: -5.3%; HCMV inh: inconclusive; Marburg entry inh: -16.8%
